According to PubChem BioAssay (EPA / NIEHS):
Results filed as inconclusive are left out. More than one record can exist for a structure, and the calls need not agree. Calls of active or inactive are those of the source. How the source made its calls, unless noted: active means hit-call score of the fitted dose curve at least 0.9, where 1 is the maximum; inactive means score below 0.9.

Key:
[1] = ATG_PBREM_CIS: Attagene CIS-FACTORIAL HepG2 Assay for human Phenobarbital-responsive Enhancer Module (PBREM) (AID 2282955); conditions: HepG2 PBREM cis-reporter, Attagene multiplexed transcription; actives raise or lower the signal
Outline: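 Cells were transfected with cis-element reporter units and treated for 24 h, after which RNA was extracted and reporter transcripts measured by RT-PCR and capillary electrophoresis.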

[2] = target: Paired box protein Pax-6 (Homo sapiens) (UniProt P26367); assay: ATG_Pax6_CIS: Attagene CIS-FACTORIAL HepG2 Assay for human Paired Box 6 (PAX6) (AID 2282956); conditions: HepG2 CIS-FACTORIAL PAX6 reporter transcription, RNA readout; actives raise or lower the signal
Outline: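 HepG2 cells transiently transfected with cis-promoter-driven multiplexed reporter units sensing endogenous transcription factor activity; 24 h chemical exposure. Reporter mRNA quantified by RT-PCR, 6-FAM labelling, HpaI digestion and capillary electrophoresis; bidirectional fit versus DMSO baseline.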

[3] = ATG_PXRE_CIS: Attagene CIS-FACTORIAL HepG2 Assay for human Pregnane X Receptor Element (PXRE) (AID 2282957); conditions: HepG2 Attagene CIS-FACTORIAL PXRE reporter, mRNA; actives raise or lower the signal
Outline: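 Multiplexed cis-reporter assay in transiently transfected human HepG2 cells; 24 h chemical exposure. Reporter transcripts quantified by RT-PCR with fluorescent labeling and capillary electrophoresis.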

[4] = ATG_PPRE_CIS: Attagene CIS-FACTORIAL HepG2 Assay for human Peroxisome Proliferator-activated Response Element (PPRE) (AID 2282958); conditions: HepG2 PPRE cis-element reporter, Attagene transcription factor profiling; actives raise or lower the signal
Outline: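 In this cell-based multiplex, a PPRE cis element drives a reporter sequence in transiently transfected HepG2 cells. Following 24 h treatment, labeled cDNA amplicons are sized and quantified by capillary electrophoresis, with DMSO defining baseline.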

[5] = ATG_RORE_CIS: Attagene CIS-FACTORIAL HepG2 Assay for human RAR-related Orphan Receptor Element (RORE) (AID 2282959); conditions: HepG2 Attagene cis-factorial RORE reporter, mRNA; actives raise or lower the signal
Outline: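 Endogenous factor activity at a cis response element is read as reporter transcript levels in HepG2 cells, 24 h post-dose. Transcripts are quantified by RT-PCR with capillary electrophoresis, and data fitted in both directions against DMSO.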

[6] = ATG_Sox_CIS: Attagene CIS-FACTORIAL HepG2 Assay for human SRY-box transcription factor (SOX) (AID 2282960); conditions: HepG2 Attagene cis-factorial SOX reporter, mRNA; actives raise or lower the signal
Outline: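 Measures mRNA induction of a SOX1-associated reporter in HepG2 after 24 h dosing. Fluorescently labelled RT-PCR fragments are separated by capillary electrophoresis, and gain or loss relative to DMSO control is fitted.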

[7] = target: Transcription factor Sp1 (Homo sapiens) (UniProt P08047); assay: ATG_Sp1_CIS: Attagene CIS-FACTORIAL HepG2 Assay for human Specificity Protein 1 (Sp1) (AID 2282961); conditions: HepG2 Sp1 cis-reporter transcription, actives raise or lower the signal
Outline: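 Cells: HepG2, transiently transfected with cis-regulated multiplexed reporters. Exposure: 24 h. Detection: reporter transcripts amplified, fluorescently labeled, restriction-digested and sized by capillary electrophoresis. Analysis: bidirectional fit relative to DMSO.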

[8] = ATG_SREBP_CIS: Attagene CIS-FACTORIAL HepG2 Assay for human Sterol Regulatory Element Binding (SREBP) (AID 2282962); conditions: HepG2 Attagene cis-factorial SREBP reporter, mRNA; actives raise or lower the signal
Outline: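 HepG2 cells transiently transfected with multiplexed cis-promoter reporter units sensing endogenous transcription factors; reporter mRNA measured 24 h after dosing by RT-PCR, 6-FAM labeling, HpaI digestion and capillary electrophoresis. Bidirectional fit versus DMSO.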

[9] = target: Signal transducer and activator of transcription 3 (Homo sapiens) (UniProt P40763); assay: ATG_STAT3_CIS: Attagene CIS-FACTORIAL HepG2 Assay for human Signal Transducer and Activator of Transcription 3 (STAT3) (AID 2282963); conditions: HepG2, Attagene cis-factorial STAT3 reporter transcription; actives raise or lower the signal
Outline: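 Values derive from bidirectional fits relative to DMSO of reporter mRNA levels, measured by RT-PCR with capillary electrophoresis, in HepG2 cells carrying transiently transfected cis-regulated reporter units and exposed 24 h.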

[10] = ATG_TA_CIS: Attagene CIS-FACTORIAL HepG2 Assay for human TA Basal Promoter (AID 2282964); conditions: HepG2 Attagene CIS-factorial TA basal promoter reporter; actives raise or lower the signal
Outline: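 Multiplexed mRNA reporter assay, HepG2, 24 h. Reporter cDNA amplified, 6-FAM primer-extended, HpaI-cut, CE-sized; DMSO = negative control and baseline.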

[11] = ATG_TCF_b_cat_CIS: Attagene CIS-FACTORIAL HepG2 Assay for human T-Cell-Factor with beta-catenin (TCF/b-cat) (AID 2282965); conditions: HepG2 TCF/beta-catenin cis-reporter transcription, actives raise or lower the signal
Outline: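 HepG2, transient MRTU transfection, cis-element-driven reporters (endogenous TFs). 24 h compound exposure. Readout: reporter mRNA by RT-PCR + 6-FAM primer extension, HpaI digest, capillary electrophoresis. Gain/loss fit vs DMSO baseline.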

[12] = ATG_TGFb_CIS: Attagene CIS-FACTORIAL HepG2 Assay for human Transforming Growth Factor (TGF) (AID 2282967); conditions: HepG2 Attagene CIS TGFb reporter, mRNA transcription; actives raise or lower the signal
Outline: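 Transcript-level reporter readout: HepG2 transfectants, 24 h exposure, RNA to cDNA, reporter-specific PCR, fluorescent primer extension, capillary sizing against ROX standards. Gain- or loss-of-signal relative to DMSO.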

[13] = ATG_VDRE_CIS: Attagene CIS-FACTORIAL HepG2 Assay for human Vitamin D Receptor Element (VDRE) (AID 2282968); conditions: HepG2 VDRE cis-reporter transcription, actives raise or lower the signal
Outline: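 Cell-based multiplexed reporter format in human liver HepG2 cells, 24 h post-dose. Fluorescence from capillary electrophoresis of reporter cDNA gives the signal, with DMSO as negative control and baseline.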

[14] = target: Estrogen receptor (Homo sapiens) (UniProt P03372); assay: ATG_ERa_TRANS: Attagene TRANS-FACTORIAL HepG2 Assay for human Estrogen Receptor alpha (ERa) (AID 2282970; active means hit-call score of the fitted dose curve at least 0.9, where 1 is the maximum); conditions: HepG2 Attagene TRANS ERa GAL4 reporter, mRNA
Outline: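 Multiplexed cell-based reporter format in HepG2: chimeric ERa-Gal4 protein drives GAL4-UAS reporter transcription. Fluorescent reporter mRNA quantified by capillary electrophoresis 24 hours after dosing; endpoint fitted as signal gain against DMSO.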

[15] = ATG_M_19_TRANS: Attagene TRANS-FACTORIAL HepG2 Assay for M19 Transcription Factor (Internal Marker) (AID 2282974; active means hit-call score of the fitted dose curve at least 0.9, where 1 is the maximum); conditions: HepG2 Attagene TRANS-FACTORIAL M19 internal marker reporter
Outline: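 Reporter mRNA induction was measured in transfected HepG2 cells 24 h after dosing. Endpoint fitted upward relative to DMSO and serves as a background control within the multiplexed TRANS panel.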

[16] = target: Nuclear receptor subfamily 1 group I member 3 (Homo sapiens) (UniProt Q14994); assay: ATG_CAR_TRANS: Attagene TRANS-FACTORIAL HepG2 Assay for human Constitutive Androstane Receptor (CAR) (AID 2282969; active means hit-call score of the fitted dose curve at least 0.9, where 1 is the maximum;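 further: activators raise reporter mRNA above DMSO so AC50 marks induction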); conditions: HepG2 Attagene TRANS-FACTORIAL CAR reporter
Outline: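 HepG2 cells transiently transfected with GAL4-UAS reporter units; TRANS format reads activity of exogenous chimeric NR-Gal4 protein. After 24 h dosing, reporter mRNA quantified by RT-PCR, 6-FAM labelling and capillary electrophoresis; gain of signal fitted against DMSO.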

[17] = target: X-box-binding protein 1 (Homo sapiens) (UniProt P17861); assay: ATG_Xbp1_CIS: Attagene CIS-FACTORIAL HepG2 Assay for human X-box Binding Protein 1 (XBP1) (AID 2282972); conditions: HepG2 XBP1 cis-element reporter, Attagene multiplex; actives raise or lower the signal
Outline: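 HepG2 cells transiently transfected with multiple cis-element reporter units report endogenous TF activity; 24 h exposure, then reporter mRNA measured by RT-PCR, 6-FAM labelling, HpaI digestion and capillary electrophoresis. Bidirectional fitting versus DMSO.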

[18] = ATG_GAL4_TRANS: Attagene TRANS-FACTORIAL HepG2 Assay for GAL4 (Internal Marker) (AID 2282976; active means hit-call score of the fitted dose curve at least 0.9, where 1 is the maximum); conditions: HepG2 Attagene TRANS GAL4 internal marker reporter
Outline: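 Liver HepG2 line bearing multiplexed GAL4-UAS reporter constructs; 24 h chemical treatment. Transcripts were quantified as fluorescent fragments on capillary electrophoresis after RT-PCR and HpaI cut, with activity fitted upward from DMSO.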

[19] = ATG_TAL_CIS: Attagene CIS-FACTORIAL HepG2 Assay for human TAL Basal Promoter (AID 2282966); conditions: HepG2 Attagene cis-factorial TAL promoter reporter; actives raise or lower the signal;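 further: background control endpoint measuring basal TAL promoter reporter mRNA not a specific factor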
Outline: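 Steps: transfect HepG2 with multiple reporter transcription units; dose 24 h; isolate RNA, reverse-transcribe, PCR-amplify, label with 6-FAM, digest with HpaI; resolve by capillary electrophoresis. Bidirectional fitting against DMSO baseline.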

[20] = target: Steroid hormone receptor ERR1 (Homo sapiens) (UniProt P11474); assay: ATG_ERRa_TRANS: Attagene TRANS-FACTORIAL HepG2 Assay for human Estrogen-Related Receptor alpha (ERRa) (AID 2282971; active means hit-call score of the fitted dose curve at least 0.9, where 1 is the maximum); conditions: HepG2 Attagene TRANS reporter, ERRa transactivation
Outline: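 Signal gain relative to DMSO for an ERRa-Gal4 chimeric receptor, read as reporter mRNA by RT-PCR/capillary electrophoresis. Human HepG2 liver cells, transient multiplex reporter transfection, 24 h chemical exposure.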

Measured: AC50

Estrogen receptor (Homo sapiens), sequence (P03372 whole entry, looked up, the tested form may be a part): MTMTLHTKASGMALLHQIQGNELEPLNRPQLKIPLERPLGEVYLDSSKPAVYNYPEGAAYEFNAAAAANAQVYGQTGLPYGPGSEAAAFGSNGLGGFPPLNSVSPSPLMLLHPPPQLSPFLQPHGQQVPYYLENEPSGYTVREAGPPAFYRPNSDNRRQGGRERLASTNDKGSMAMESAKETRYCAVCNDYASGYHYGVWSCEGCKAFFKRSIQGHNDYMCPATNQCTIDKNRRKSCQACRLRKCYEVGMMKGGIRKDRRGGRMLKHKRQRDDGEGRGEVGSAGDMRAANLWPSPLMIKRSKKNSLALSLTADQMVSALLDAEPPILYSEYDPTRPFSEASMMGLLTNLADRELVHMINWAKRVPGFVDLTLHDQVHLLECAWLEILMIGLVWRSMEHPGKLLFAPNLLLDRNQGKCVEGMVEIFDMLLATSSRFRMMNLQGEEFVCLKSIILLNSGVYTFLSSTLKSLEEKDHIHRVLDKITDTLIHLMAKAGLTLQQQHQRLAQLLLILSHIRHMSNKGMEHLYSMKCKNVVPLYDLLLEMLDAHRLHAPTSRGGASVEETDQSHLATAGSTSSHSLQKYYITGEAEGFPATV
Transcription factor Sp1 (Homo sapiens), sequence (P08047 whole entry, looked up): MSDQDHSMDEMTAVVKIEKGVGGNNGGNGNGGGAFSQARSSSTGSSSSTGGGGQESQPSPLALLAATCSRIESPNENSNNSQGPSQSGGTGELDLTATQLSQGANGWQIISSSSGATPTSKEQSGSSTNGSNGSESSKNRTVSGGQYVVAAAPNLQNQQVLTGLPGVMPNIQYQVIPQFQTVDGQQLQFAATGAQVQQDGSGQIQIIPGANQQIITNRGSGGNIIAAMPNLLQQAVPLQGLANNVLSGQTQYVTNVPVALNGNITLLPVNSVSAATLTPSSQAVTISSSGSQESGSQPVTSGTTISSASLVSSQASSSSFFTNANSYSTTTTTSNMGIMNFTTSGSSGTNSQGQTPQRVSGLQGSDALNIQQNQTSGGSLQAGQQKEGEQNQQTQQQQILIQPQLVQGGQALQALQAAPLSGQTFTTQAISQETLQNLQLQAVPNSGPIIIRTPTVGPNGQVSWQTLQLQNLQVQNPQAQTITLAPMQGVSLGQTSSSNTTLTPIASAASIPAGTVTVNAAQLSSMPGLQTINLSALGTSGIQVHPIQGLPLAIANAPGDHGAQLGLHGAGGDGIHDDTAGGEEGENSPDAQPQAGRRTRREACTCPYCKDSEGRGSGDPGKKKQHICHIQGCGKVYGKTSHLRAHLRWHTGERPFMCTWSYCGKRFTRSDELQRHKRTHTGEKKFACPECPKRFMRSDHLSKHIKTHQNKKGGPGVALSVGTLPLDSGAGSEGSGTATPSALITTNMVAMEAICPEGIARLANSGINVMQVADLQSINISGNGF
Signal transducer and activator of transcription 3 (Homo sapiens), sequence (P40763 whole entry, looked up): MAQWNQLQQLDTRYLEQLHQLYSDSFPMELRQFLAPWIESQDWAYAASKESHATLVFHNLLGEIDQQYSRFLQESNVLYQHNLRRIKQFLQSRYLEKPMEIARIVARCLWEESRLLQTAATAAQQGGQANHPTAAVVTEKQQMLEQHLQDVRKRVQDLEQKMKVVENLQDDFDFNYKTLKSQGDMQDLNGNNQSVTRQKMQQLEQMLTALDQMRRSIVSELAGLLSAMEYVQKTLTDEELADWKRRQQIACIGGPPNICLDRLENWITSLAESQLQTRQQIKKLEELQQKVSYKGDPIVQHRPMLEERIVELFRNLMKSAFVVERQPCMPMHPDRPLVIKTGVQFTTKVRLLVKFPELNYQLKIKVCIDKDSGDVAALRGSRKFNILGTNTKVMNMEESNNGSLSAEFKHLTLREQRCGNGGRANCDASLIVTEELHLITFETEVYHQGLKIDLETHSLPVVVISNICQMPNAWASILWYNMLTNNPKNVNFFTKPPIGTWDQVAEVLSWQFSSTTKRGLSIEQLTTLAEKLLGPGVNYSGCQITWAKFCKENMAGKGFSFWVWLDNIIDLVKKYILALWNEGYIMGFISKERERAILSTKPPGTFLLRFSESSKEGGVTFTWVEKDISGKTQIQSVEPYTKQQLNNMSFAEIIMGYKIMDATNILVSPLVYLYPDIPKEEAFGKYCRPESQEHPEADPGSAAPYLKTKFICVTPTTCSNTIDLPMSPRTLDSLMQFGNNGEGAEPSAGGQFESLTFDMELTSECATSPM
Paired box protein Pax-6 (Homo sapiens), sequence (P26367 whole entry, looked up): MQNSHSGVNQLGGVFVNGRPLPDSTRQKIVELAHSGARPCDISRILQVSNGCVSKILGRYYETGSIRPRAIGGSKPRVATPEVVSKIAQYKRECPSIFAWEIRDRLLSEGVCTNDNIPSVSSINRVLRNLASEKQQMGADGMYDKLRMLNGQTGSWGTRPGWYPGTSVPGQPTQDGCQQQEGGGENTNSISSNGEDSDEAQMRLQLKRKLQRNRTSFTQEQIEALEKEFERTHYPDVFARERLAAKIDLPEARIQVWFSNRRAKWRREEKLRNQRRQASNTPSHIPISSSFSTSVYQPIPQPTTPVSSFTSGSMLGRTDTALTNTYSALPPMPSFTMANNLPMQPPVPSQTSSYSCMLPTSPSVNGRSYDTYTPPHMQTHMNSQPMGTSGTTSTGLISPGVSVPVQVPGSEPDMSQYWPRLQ
Nuclear receptor subfamily 1 group I member 3 (Homo sapiens), sequence (Q14994 whole entry, looked up, the tested form may be a part): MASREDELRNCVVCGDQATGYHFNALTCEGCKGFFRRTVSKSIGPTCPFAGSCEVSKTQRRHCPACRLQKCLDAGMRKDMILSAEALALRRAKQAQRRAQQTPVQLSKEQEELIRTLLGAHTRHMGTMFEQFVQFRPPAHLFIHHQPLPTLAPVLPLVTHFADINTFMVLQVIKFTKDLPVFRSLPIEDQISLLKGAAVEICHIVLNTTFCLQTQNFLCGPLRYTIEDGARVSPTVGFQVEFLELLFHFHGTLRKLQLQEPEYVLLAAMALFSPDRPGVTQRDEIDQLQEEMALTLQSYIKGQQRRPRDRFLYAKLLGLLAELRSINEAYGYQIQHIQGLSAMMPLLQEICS
X-box-binding protein 1 (Homo sapiens), sequence (P17861 whole entry, looked up): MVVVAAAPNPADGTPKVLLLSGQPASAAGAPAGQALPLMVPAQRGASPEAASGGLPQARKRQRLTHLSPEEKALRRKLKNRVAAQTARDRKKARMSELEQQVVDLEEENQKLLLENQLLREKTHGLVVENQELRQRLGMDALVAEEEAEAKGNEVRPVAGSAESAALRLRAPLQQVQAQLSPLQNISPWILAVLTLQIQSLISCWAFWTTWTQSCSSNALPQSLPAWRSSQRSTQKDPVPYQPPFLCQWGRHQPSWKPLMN
Steroid hormone receptor ERR1 (Homo sapiens), sequence (P11474 whole entry, looked up, the tested form may be a part): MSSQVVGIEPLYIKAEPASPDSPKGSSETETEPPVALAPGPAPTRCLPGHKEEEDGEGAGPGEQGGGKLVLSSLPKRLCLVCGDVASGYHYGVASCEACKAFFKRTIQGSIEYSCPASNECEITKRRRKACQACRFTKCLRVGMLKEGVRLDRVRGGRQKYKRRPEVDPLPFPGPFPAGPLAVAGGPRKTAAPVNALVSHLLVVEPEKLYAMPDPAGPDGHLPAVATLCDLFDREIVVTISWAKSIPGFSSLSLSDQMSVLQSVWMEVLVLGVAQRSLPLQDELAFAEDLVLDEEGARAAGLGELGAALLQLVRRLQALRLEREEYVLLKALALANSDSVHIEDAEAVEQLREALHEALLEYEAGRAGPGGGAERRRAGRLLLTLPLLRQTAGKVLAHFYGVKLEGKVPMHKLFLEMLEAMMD

O=C1CN(N=Cc2ccc([N+](=O)[O-])o2)C(=O)N1
active: [11] 21.4 µM | [14] 32.1 µM
not listed: [16] | [17] | [18] | [19] | [20]
inactive: all other assays above

O=c1[nH]cnc2c1ncn2[C@H]1CC[C@@H](CO)O1
not listed: [13] | [14] | [18] | [19] | [20]
inactive: all other assays above

CC(C)CC(C)O (stereo unspecified)
not listed: [6] | [14] | [17] | [19] | [20]
inactive: all other assays above

NC(N)=O
not listed: [6] | [13] | [14] | [16] | [17] | [19] | [20]
inactive: all other assays above

Cc1ccc(S(=O)(=O)NC(=O)NN2CCCCCC2)cc1
not listed: [6] | [15] | [16] | [17] | [19] | [20]
inactive: all other assays above

COS(C)(=O)=O
not listed: [15] | [16] | [20]
inactive: all other assays above

FC(F)=C(F)C(F)(F)C(F)(F)C(F)(F)C(F)(F)C(F)(F)C(F)(F)F
inactive: [1] | [2] | [3] | [4] | [5] | [6] | [7] | [8] | [9] | [10] | [11] | [12] | [13] | [16] | [14] | [20] | [17] | [15] | [18]
active: [11] 234 µM | [14] 12.9 µM

Nc1ccn([C@@H]2O[C@H](CO)[C@@H](O)[C@@H]2O)c(=O)n1
active: [14] 40 µM
not listed: [6] | [16] | [17] | [20]
inactive: all other assays above
